Test results from the supplement of paper PMC10670038.
Counter-ions that a name gives are not always drawn. ± gives the standard deviation of the averaged measurements. Over roughly 2,000 compounds, “relative cell viability vs DMSO, compound alone” has its median near 1.1; the lowest 2% begin near 0.29. This excerpt belongs to a sample that is enriched for the lowest values.

system: TE10; experiment: relative cell viability vs DMSO, compound alone (fraction); TE10 is an esophageal squamous carcinoma line; higher = less cytotoxic; conditions: 2 µM; 48 h
Description: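 TE10 ESCC cells (1,000/well, 384-well plates) were treated with Selleck bioactive library compounds at 2 uM alone for 48 h. Viability was read by CellTiter-Glo and expressed relative to DMSO wells. Two technical replicates (A, B).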

In order of rising relative cell viability:
1. COc1ccc(-c2ccc3ncc4c(c3c2)n(-c2ccc(N3CCNCC3)c(C(F)(F)F)c2)c(=O)n4C)cn1  0.0662 ± 0.0018
2. O=C(/C=C/c1ccc(CN(CCO)CCc2c[nH]c3ccccc23)cc1)NO [LAQ824 (Dacinostat)]  0.0682 ± 0.006
3. COc1ccc(-c2nc(N3CCOCC3)c3sc(CN(C)c4ncc(C(=O)NO)cn4)cc3n2)cn1  0.0746 ± 0.0025
4. Cn1cc(CNCC2CCN(c3ncc(C(=O)NO)cn3)CC2)c2ccccc21  0.078 ± 0.0008
5. CC(C)C[C@H](NC(=O)[C@H](Cc1ccccc1)NC(=O)c1cnccn1)B(O)O [Bortezomib (PS-341)]  0.09 ± 0.011
6. CC(C)C[C@H](NC(=O)[C@@H](NC(=O)c1cccc(-c2ccccc2)n1)[C@@H](C)O)B(O)O  0.0932 ± 0.003
7. c1cc(-c2cnn3cc(-c4ccc(N5CCNCC5)cc4)cnc23)c2cccnc2c1  0.0982 ± 0.0034
8. O=C(Nc1cc(C(F)(F)F)cc(C(F)(F)F)c1)c1cc(Cl)ccc1O  0.18 ± 0.0024
9. CN(NC(=O)CC(=O)NN(C)C(=S)c1ccccc1)C(=S)c1ccccc1 [Elesclomol (STA-4783)]  0.181 ± 0.013
10. CC(C)[C@H](C(=O)Nc1ccc(C(=O)NO)cc1)c1ccccc1  0.221 ± 0.015
11. CN1CC[C@H](c2c(O)cc(O)c3c(=O)cc(-c4ccccc4Cl)oc23)[C@H](O)C1 [Flavopiridol (Alvocidib)]  0.228 ± 0.055
12. NC(=O)Nc1cc(-c2cccc(F)c2)sc1C(=O)N[C@H]1CCCNC1  0.259 ± 0.021
13. COC(=O)[C@]12CCC(C)(C)C[C@H]1[C@H]1C(=O)C=C3[C@@]4(C)C=C(C#N)C(=O)C(C)(C)[C@@H]4CC[C@@]3(C)[C@]1(C)CC2 [Bardoxolone Methyl]  0.272 ± 0.0085
14. CN1CC[C@H](c2c(O)cc(O)c3c(=O)cc(-c4ccccc4Cl)oc23)[C@H](O)C1 [Flavopiridol HCl]  0.293 ± 0.03
15. Cc1c(CN2CCN(C(=O)[C@H](C)O)CC2)sc2c(N3CCOCC3)nc(-c3cnc(N)nc3)nc12  0.317 ± 0.021
16. CC(C)C[C@H](NC(=O)CNC(=O)c1cc(Cl)ccc1Cl)B(O)O  0.341 ± 0.023
17. Nc1ccc(-c2ccc3ncc4ccc(=O)n(-c5cccc(C(F)(F)F)c5)c4c3c2)cn1 [Torin 2]  0.378 ± 0.014
18. CS(=O)(=O)N1CCN(Cc2cc3nc(-c4cccc5[nH]ncc45)nc(N4CCOCC4)c3s2)CC1  0.483 ± 0.0077
19. CN1CC[C@@H](c2c(O)cc(O)c3c(=O)cc(-c4ccccc4Cl)oc23)[C@@H]1CO  0.501 ± 0.008
20. CCc1c(O)cc(O)c(C(=O)c2ccc(OCCN3CCOCC3)c(OC)c2)c1CC(=O)N(CCOC)CCOC  0.546 ± 0.009
21. CC1(C)CC[C@]2(NC(=O)C(C)(F)F)CC[C@]3(C)[C@H](C(=O)C=C4[C@@]5(C)C=C(C#N)C(=O)C(C)(C)[C@@H]5CC[C@]43C)[C@@H]2C1 [Omaveloxolone (RTA-408)]  0.59 ± 0.032
22. C[C@H]1O[C@@H](O[C@H]2[C@@H](O)C[C@H](O[C@H]3[C@@H](O)C[C@H](O[C@H]4CC[C@@]5(C)[C@H](CC[C@@H]6[C@@H]5C[C@@H](O)[C@]5(C)[C@@H](C7=CC(=O)OC7)CC[C@]65O)C4)O[C@@H]3C)O[C@@H]2C)C[C@H](O)[C@@H]1O [Digoxin]  0.603 ± 0.013
23. COc1cccc2cc(-c3nc([C@H]4CC[C@H](C(=O)O)CC4)n4ncnc(N)c34)[nH]c12  0.667 ± 0.0089
24. C[C@@H](Oc1ccc2[nH]nc(/C=C/c3cnn(CCO)c3)c2c1)c1c(Cl)cncc1Cl  0.712 ± 0.01
25. CCCCN(Cc1ccc(C(=O)NO)cc1)C(=O)Nc1ccccc1 [Nexturastat A]  0.716 ± 0.074
26. C=CC(=O)Nc1cccc(Oc2nc(Nc3ccc(N4CCN(C)CC4)cc3)ncc2Cl)c1  0.758 ± 0.011
27. COC(=O)c1ccc2c(c1)nc(NC(=O)c1ccccc1)n2CCCc1ccccc1  0.777 ± 0.0059
28. Cc1nc(Nc2n[nH]c3c2CN(C(=O)N[C@H](CN(C)C)c2ccccc2)C3(C)C)c2sccc2n1  0.789 ± 0.037
29. Cc1cc(Nc2cc(N3CCN(C)CC3)nc(/C=C/c3ccccc3)n2)n[nH]1 [ENMD-2076 L-(+)-Tartaric acid]  0.808 ± 0.069
30. Cc1cc(Nc2cc(N3CCN(C)CC3)nc(/C=C/c3ccccc3)n2)n[nH]1  0.856 ± 0.03
31. CNC(=O)[C@H](Cc1ccccc1)NC(=O)[C@H](CC(C)C)[C@H](CSc1cccs1)C(=O)NO [Batimastat (BB-94)]  0.884 ± 0.076
32. CC(C)/N=c1\cc2n(-c3ccc(Cl)cc3)c3ccccc3nc-2cc1Nc1ccc(Cl)cc1 [Clofazimine]  0.929 ± 0.062
33. CN1CCc2c(c3ccccc3n2Cc2ccc(C(=O)NO)cc2)C1 [Tubastatin A HCl]  0.9558 ± 0.0063
34. CN(C)c1cccc(-c2c3c(=O)n(-c4ccccc4Cl)[nH]c3cc(=O)n2C)c1  0.959 ± 0.036
35. NC(=O)Nc1sc(-c2ccc(F)cc2)cc1C(N)=O  0.98 ± 0.072
36. COc1cc2ncnc(Nc3ccc(Cl)cc3F)c2cc1OC  0.999 ± 0.16
37. CC(=O)Nc1ccc(C(=O)Nc2ccccc2N)cc1 [CI994 (Tacedinaline)]  1 ± 0.017
38. Cc1cccc(CC(=O)N2CCc3c2ccc(-c2cn(C)c4ncnc(N)c24)c3F)n1  1.01 ± 0.047
39. CNC[C@H](O)[C@@H](O)[C@H](O)[C@H](O)CO [Meglumine]  1.008 ± 0.0073
40. COc1cc(C(=O)NS(=O)(=O)c2ccccc2C)ccc1Cc1cn(C)c2ccc(NC(=O)OC3CCCC3)cc12 [Zafirlukast]  1.03 ± 0.033
41. CCOc1ccc2nc3cc(N)ccc3c(N)c2c1 [Ethacridine lactate monohydrate]  1.033 ± 0.0023
42. N[C@@H]1CCCN(c2c(/C=C3\SC(=O)NC3=O)cccc2-c2ccccc2)C1  1.03 ± 0.047
43. O=C(c1ccc(Nc2nccc(-c3cc4ccccc4s3)n2)cc1)N1CCC(N2CCCC2)CC1 [IKK-16 (IKK Inhibitor VII)]  1.03 ± 0.02
44. C[N+](C)(C)C[C@H](O)CC(=O)[O-] [L-carnitine]  1.04 ± 0.016
45. O=C(NC[C@H]1CN(c2ccc(N3CCOCC3=O)cc2)C(=O)O1)c1ccc(Cl)s1 [Rivaroxaban]  1.04 ± 0.076
46. Nc1nc(=O)n([C@@H]2CS[C@H](CO)O2)cc1F [Emtricitabine]  1.06 ± 0.076
47. Cc1cc2c(cc1CC(=O)c1sccc1S(=O)(=O)Nc1onc(C)c1Cl)OCO2 [Sitaxentan sodium]  1.06 ± 0.022
48. NC(=O)N1CCC(CC(=O)N2CCC([C@H]3c4ncc(Br)cc4CCc4cc(Cl)cc(Br)c43)CC2)CC1 [Lonafarnib]  1.06 ± 0.049
49. CC(ONC(=O)c1cc(C(F)(F)F)cc(C(F)(F)F)c1)C(=O)Nc1ccc(Cl)cc1 (stereo not given)  1.07 ± 0.024
50. O=C(Nc1ccccc1)c1ccccc1O [Salicylanilide]  1.07 ± 0.059
51. O=C(O)CCNC(=O)c1ccccc1 [Betamipron]  1.08 ± 0.022
52. O=C(O)c1ccccc1 [Benzoic Acid]  1.09 ± 0.0064
53. NC1CC1c1ccc(-c2cccc(O)c2)cc1 (stereo not given)  1.09 ± 0.03
54. Cc1cc(N2CCOCC2)ccc1Nc1nc(NC2CCCCC2)c2[nH]cnc2n1  1.098 ± 0.0034
55. O=C(O)CCCc1c[nH]c2ccccc12 [3-Indolebutyric acid (IBA)]  1.1 ± 0.024
56. CC(C)CC(N)=O [Isovaleramide]  1.1 ± 0.057
57. Cc1cc(C)nc(NS(=O)(=O)c2ccc(N)cc2)n1 [Sulfamethazine]  1.1 ± 0.044
58. NCCCC[C@@H]1NC(=O)[C@@H](Cc2ccccc2)NC(=O)[C@H](CC(=O)O)NC(=O)CNC(=O)[C@H](CCCN=C(N)N)NC1=O [Cyclo (-RGDfK)]  1.1 ± 0.024
59. Cc1cc(C)cc(NC(=O)Cc2ccc(OC(C)(C)C(=O)O)cc2)c1 [Efaproxiral Sodium]  1.11 ± 0.012
60. Nc1ccccc1NC(=O)c1cnccn1  1.11 ± 0.037
61. Oc1ccc(Nc2nc(-c3ccc(Cl)cc3)cs2)cc1  1.11 ± 0.019
62. COc1cc(C=O)ccc1O [Vanillin]  1.11 ± 0.027
63. N#Cc1ccc(-c2csc(NN=C3CCCC3)n2)cc1 [Remodelin]  1.121 ± 0.0093
64. COc1cc(C(=O)NC2CCCNC2)cc(OC)c1OC (stereo not given) [Troxipide]  1.13 ± 0.016
65. CCCCCCCCCCCCCCCC(=O)OCC(O)C1OC(=O)C(O)=C1O [L-Ascorbyl 6-palmitate]  1.14 ± 0.031
66. OCc1c[nH]c2ccccc12 [Indole-3-carbinol]  1.14 ± 0.048
67. CN1CCc2c(c3ccccc3n2Cc2ccc(C(=O)NO)cc2)C1 [Tubastatin A]  1.14 ± 0.023
68. COc1ccc(COc2cc3oc(=O)c4cc(C(C)O)ccc4c3cc2OC)cc1 (stereo not given) [Palomid 529 (P529)]  1.14 ± 0.025
69. COCCOC(=O)C1=C(C)NC(C)=C(C(=O)OC/C=C/c2ccccc2)C1c1cccc([N+](=O)[O-])c1 (stereo not given) [Cilnidipine]  1.15 ± 0.055
70. COc1cc(-c2cc(-c3ccc(N4CCNCC4)cc3)cnc2C)cc(OC)c1OC  1.16 ± 0.019
71. C[C@@H]1CN(CC(=O)Nc2ccc3c(c2)Cc2cccc(-c4cc(=O)cc(N5CCOCC5)o4)c2S3)C[C@H](C)O1  1.17 ± 0.021
72. CC(C)(O)CC(=O)NCCn1ccc2ncnc(Nc3ccc(Oc4cccc(C(F)(F)F)c4)c(Cl)c3)c21  1.17 ± 0.07
73. COc1ccc(-c2cnc3c(-c4cccc5ncccc45)cnn3c2)cc1  1.171 ± 0.0012
74. C[C@]12CCC3=C4CCC(=O)C=C4CC[C@H]3[C@@H]1CC[C@@]2(O)CC#N [Dienogest]  1.19 ± 0.024
75. CC(C)Oc1ccc(-c2cnc3c(-c4ccnc5ccccc45)cnn3c2)cc1  1.19 ± 0.027
76. CCn1c2ccccc2c2cc(Nc3ccnc(NCCCN4CCOCC4)n3)ccc21  1.2 ± 0.076
77. COCCCC/C(=N\OCCN)c1ccc(C(F)(F)F)cc1 [Fluvoxamine maleate]  1.21 ± 0.041
78. COc1cc(-c2cc(-c3cccc(O)c3)cnc2N)cc(OC)c1OC  1.21 ± 0.0055
79. CCN(CC)CCCCNc1ncc2cc(-c3cc(OC)cc(OC)c3)c(NC(=O)NC(C)(C)C)nc2n1  1.23 ± 0.029
80. CC1(C)O[C@@H]2[C@@H](CO[C@@]3(COS(N)(=O)=O)OC(C)(C)O[C@@H]23)O1 [Topiramate]  1.29 ± 0.052
